The results in this text go back to PubChem BioAssay (NCI).

Holding throughout (experiment): NCI-60 one-dose screen, 48 h (100 = growth as untreated, 0 = no growth, -100 = all killed)
Holding throughout (details): 10 µM unless noted

For assay [1], the system named is DU-145 prostate.
In assay [2] the test system is K-562 leukemia.
Assay [3] has as its system MALME-3M melanoma.
In assay [4] the test system is MDA-MB-231 breast.
Assay [5] concerns RXF 393 renal.
The test system of assay [6] is SF-268 CNS.
The test system of assay [7] is SF-295 CNS.
The test system of assay [8] is SF-539 CNS.
The subject of assay [9] is UACC-257 melanoma.
In assay [10] the test system is M14 melanoma.
The test system of assay [11] is HCT-15 colon.
Assay [12] has as its system HT29 colon.
Assay [13] relates to SNB-75 CNS.
Assay [14] concerns SNB-19 CNS.
Assay [15] concerns U251 CNS.
The test system of assay [16] is PC-3 prostate.
The subject of assay [17] is SK-MEL-5 melanoma.
The subject of assay [18] is UACC-62 melanoma.
The test system of assay [19] is LOX IMVI melanoma.
Assay [20] concerns SK-MEL-28 melanoma.

This is part of a sample that, as a whole, favours compounds with a hit. Of some 83,000 tested, about 20% had one in any assay.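 Percent growth is the endpoint: 0 to 100 indicates growth inhibition (40 means 60% inhibition), 0 means no net growth, and negative values indicate cell death.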 Values without a mark were called inactive. Calls of active or inactive are those of the source. How the source made its calls: active means growth percent below 10; inactive means the rest.

For the compound `O=C(CSc1nnc(-c2ccc(-c3nc4ccc(Cl)cc4[nH]3)cc2)o1)Nc1ccc(Br)cc1`, the growth in assay [1] is 39.1%; in assay [2], 15%; in assay [3] it was -20.2% (active); in assay [4], -76% (active); in assay [5], -50.9% (active); in assay [6], 28.5%. For the same compound, the growth is 8.38% (active) in assay [7]; -96.3% (active) in assay [8]; 13.1% in assay [9]; 2.92% (active) in assay [10]; 18.6% in assay [11]; 28.6% in assay [12]. The growth in [13] was 46%; in assay [14], -17.5% (active); in assay [15], -89.8% (active); in [16], -29.1% (active); in assay [17] it was -6.99% (active); in assay [18], -53.4% (active). Moreover, the values for the growth in assay [19] and in assay [20] were -100% (active) and -80.6% (active), respectively.

`COc1cc(CNC(=O)C[C@H](C)CCC=C(C)C)ccc1OCc1cn(-c2ccccc2F)nn1`: the growth is 102% in [1]; 81.6% in assay [2]; 78.3% in assay [3]; 66.8% in assay [4]; 38.4% in assay [5]; 58.9% in [6]. In addition, the growth in assay [7] is 45.2%; in assay [8] it was 44.6%; in assay [9] it was 94%; in [10], 94.8%; in assay [11], 82.8%; in assay [12], 97.4%. For the same compound, the growth in assay [13] was 10.6%; in [14], 55.7%; in assay [15] it was 61.6%; in [16], 87.9%; in [17], 70.8%; in [18] it was 69.5%. Besides, the growth is 76.7% in assay [19] and 94.9% in assay [20].

For the compound `O=C(CSc1nnc(-c2ccc(-c3nc4ccccc4[nH]3)cc2)o1)Nc1ccccc1`, the growth in [1] is 4.85% (active); in assay [2], 33.1%; in assay [3], 93.3%; in assay [4], -14.5% (active); in assay [5], -1.42% (active); in assay [6] it was 45.7%. Also, the growth is 94.2% in assay [7]; 46.7% in [8]; 103% in assay [9]; 60.3% in assay [10]; 55.5% in assay [11]; 70.7% in [12]. In addition, the growth was 46.6% in assay [13]; 3.01% (active) in assay [14]; -61% (active) in assay [15]; 86.2% in [16]; 82.7% in assay [17]; 92.1% in [18]. The growth in assay [19] was 3.54% (active); in [20] it was 36.3%.

For `CCOc1ccccc1NC(=O)N/C(N)=N/c1nc2ccccc2s1`, the growth was -4% (active) in assay [1]; 10.1% in [2]; 42% in assay [3]; 0.962% (active) in assay [4]; 48.7% in assay [5]; 27.3% in assay [6]. Also, the growth was 3.78% (active) in assay [7]; -27.7% (active) in assay [8]; 52.2% in assay [9]; 13.4% in assay [10]; 2.52% (active) in [11]; -48.7% (active) in assay [12]. Moreover, the growth in assay [13] is 32.8%; in assay [14] it was 14.7%; in assay [15] it was 10.4%; in [16], 23.3%; in assay [17], -40.9% (active); in assay [18] it was 28.1%. The results for the growth in assay [19] and in assay [20] were 0.997% (active) and 54.3%, respectively.

With `Clc1ccc(Nc2nnc(-c3c[nH]c4ccccc34)o2)cc1`, the growth in [1] was 91%; in assay [2], 32%; in assay [3], 78.8%; in assay [4] it was 65.1%; in assay [5], 90.2%; in assay [6] it was 68.6%. Moreover, the growth in assay [7] was 68.6%; in [8], 66.5%; in [9], 84.4%; in assay [10], 80.9%; in [11], 40.4%; in assay [12], 88.6%. For the same compound, the growth in [13] is 59.5%; in assay [14] it was 85.5%; in assay [15], 76.4%; in [16], 60.7%; in [17] it was 87.6%; in [18], 65.4%. In addition, the growth in assay [19] is 58.1%; in [20], 91.1%.

Take `COc1cc(NC(=O)CSc2nnc(-c3ccc(-c4nc5ccc(Cl)cc5[nH]4)cc3)o2)cc(OC)c1OC`: the growth was 96% in [1]; 29.5% in assay [2]; 18.1% in [3]; 60.2% in assay [4]; 25.8% in assay [5]; 52.9% in assay [6]. The growth in assay [7] is 65%; in assay [8], 24.1%; in [9] it was 67.2%; in assay [10] it was 33.5%; in assay [11], 25.6%; in assay [12], 51.3%. The growth in assay [13] is 36.8%; in assay [14], 49.3%; in assay [15], 32.8%; in [16], 52.3%; in [17], 5.22% (active); in assay [18], 28.4%. In addition, the growth in [19] was 32.2%; in [20] it was 49.1%.

In the case of `CN1CCN(CCS(=O)(=O)Nc2cc(-c3ccc4ncnc(Nc5ccc(F)c(Cl)c5)c4c3)cnc2Cl)CC1`, the growth was 14.8% in assay [1]; 20.2% in [2]; -90.5% (active) in assay [3]; -41.3% (active) in assay [4]; -1.07% (active) in [5]; 40.8% in assay [6]. In addition, the growth in assay [7] is 7.8% (active); in [8] it was -8.6% (active); in assay [9], 18.2%; in assay [10] it was 20.9%; in [11], 24.5%; in assay [12] it was 12%. For the same compound, the growth in assay [13] was 22.1%; in assay [14], 10.1%; in assay [15], 16.5%; in assay [16], 20.2%; in assay [17] it was -75.9% (active); in assay [18] it was -3.28% (active). Moreover, the figures for the growth in assay [19] and in assay [20] were -57.5% (active) and 4.33% (active), respectively.

As to `Fc1ccc(N2CC(Cn3c(C(F)(F)F)cc4c(Cl)ncnc43)C2)c(F)c1`, the growth was -6.58% (active) in [1]; -57% (active) in [2]; 89.7% in assay [3]; -81.9% (active) in assay [4]; -51.1% (active) in [5]; -42% (active) in assay [6]. For the same compound, the growth in assay [7] is 87.8%; in assay [8] it was 50.2%; in [9], 11.4%; in assay [10] it was -60.9% (active); in assay [11], -76.5% (active); in assay [12], -59.4% (active). Further, the growth in [13] was 24.6%; in assay [14], -39.1% (active); in assay [15], -26.6% (active); in [16], 0.119% (active); in [17] it was 88.9%; in assay [18], 6.55% (active). Besides, the figures for the growth in assay [19] and in assay [20] were -93.6% (active) and -89.8% (active), respectively.
